Assay outcomes deposited in PubChem by several laboratories.
An excerpt weighted towards active compounds, which were near 1% of everything screened.
GC-A act: GC-A (human) enzyme activation; HEK293 GC-A cells, cGMP TR-FRET, EC30 ANP; 0% at EC30 ANP, 100% saturating ANP; activation, % at 10 µM; hit rate 0.14% among 370,000; AID 1671463; in the data active = activation above about 40%
HSV replic up: HSV replication enhancement; HSV replication augmentation in cells, fold increase; maximum fold increase; hit rate 0.005% among 220,000; AID 1956; in the data active = maximum fold increase above about 1.5; inconclusive = no clear call, values can overlap the other calls; tested in PC3 cells
GC-B act: GC-B (human) receptor activation; P20594; HEK293-GC-B cells, CNP EC30, cGMP TR-FRET; 0% at EC30 CNP, 100% saturating CNP; activation, % at 10 µM; hit rate 0.11% among 370,000;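 active = activation at 10 µM reaching about 35% in either raw or pattern-adjusted values, limit read from the data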
TAG inh: reduces triacylglycerol accumulation in H9c2 cells | Nile Red lipid (TAG) fluorescence; cells loaded with 200 µM oleic acid | hit rate 0.66% among 230,000 | inhibition, % at 12.5 µM;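 active = pattern-corrected inhibition of lipid staining of at least 50% with the nuclear-stain viability signal not falling by more than 50%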
A1 inh: inhibitors of the anti-apoptotic protein A1, read as caspase activation. MEF A1-2A-BIM cells, Caspase-Glo 3/7 luminescence, 3 h; percent of clofoctol response, vehicle zero. caspase activation, % (concentration not given with the values). hit rate 0.066% among 330,000. AID 2462;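 active = over half of replicate activation scores above 10%, or exactly half above 10 with the replicate mean above 10; inconclusive = replicate mean below 10 yet half the replicates above 10; inactive = over half of replicates below 10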
Efflux pump mplx: blocks antifungal efflux pumps in multiplex yeast assay; S. cerevisiae Candida pump triplex, Nile Red efflux; hit rate 0.44% among 330,000; inhibition, % at 10 µM;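 active = plate passing quality check with inhibition over a set limit, or well fluorescence over plate mean plus 4 SD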;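 also: Nile Red retained in pooled yeast measured as flow cytometry median fluorescence; higher means more Nile Red kept so more efflux inhibition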
Cmpd fluor yeast: counter-screen for efflux pump inhibitors: compound fluorescence; hit rate 4% among 1,700; S. cerevisiae AD/pABC3, flow cytometry; AID 588517; shares compounds with Efflux pump mplx; fluorescence ratio to DMSO, % at 10 µM;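 active = fluorescence ratio to DMSO above its plate's cutoff, the plate mean ratio plus 5 SD, cut at about 210% in these data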;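 also: unstained yeast with no Nile Red so the signal is compound autofluorescence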
CaMdr1 efflux inh: Candida Mdr1 efflux pump inhibition; shares compounds with Efflux pump mplx; S. cerevisiae AD/CaMDR1, Nile Red efflux, flow cytometry; inhibition, % at 10 µM; hit rate 1% among 1,700; AID 588518; in the data active = inhibition above about 26%;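 also: higher means more Nile Red retained so more efflux inhibition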
Cdr2 pump inh: Candida Cdr2 efflux pump inhibition. shares compounds with Efflux pump mplx. hit rate 4% among 1,700. AID 588520. S. cerevisiae AD/CaCDR2, Nile Red retention, flow cytometry. Nile Red retention ratio vs DMSO, % at 10 µM; in the data active = Nile Red retention ratio vs DMSO above about 190%;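 also: higher ratio means more blocking of Cdr2 efflux of the dye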
CaCdr1 efflux inh: Candida Cdr1 efflux pump inhibition. shares compounds with Efflux pump mplx. S. cerevisiae AD/CaCDR1, Nile Red efflux, flow cytometry. inhibition, % at 10 µM. hit rate 1% among 1,700. AID 588522;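 active = inhibition above the screen-wide mean plus twice its standard deviation, cut at about 32% in these data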
Each line names hits and unclear results; the compound was inactive in the other large screens (follow-up assays come after a bar, where shown).

COC(=O)[C@]12C[C@H](CC(=O)NCCCN3CCCC3=O)C(=O)N(Cc3ccc(Cl)cc3Cl)C1=C[C@H](C(C)(C)C)O[C@@H]2C	none (no result: HSV replic up, TAG inh, A1 inh, Efflux pump mplx)
CCOC(=O)C1CCN(S(=O)(=O)c2ccc3c(c2)CCN3C(=O)C2CCC2)CC1	none (no result: GC-A act, HSV replic up, GC-B act, TAG inh) | Cmpd fluor yeast inactive | CaMdr1 efflux inh inactive | Cdr2 pump inh inactive | CaCdr1 efflux inh inactive
CCOC(=O)c1c(C)[nH]c(C)c1S(=O)(=O)NCc1ccccc1OCC	none (no result: HSV replic up, TAG inh)
O=C(CSc1nc2c(sc3ccccc32)c(=O)n1CCc1ccccc1)NCc1ccco1	Efflux pump mplx 1.5 (no result: TAG inh) | Cmpd fluor yeast inactive | CaMdr1 efflux inh inactive | Cdr2 pump inh inactive | CaCdr1 efflux inh inactive
OCCN1CCN(CC(O)COc2ccc(Cl)cc2)CC1 (centres undefined)	none
Cc1c(/C=N/NC(=O)c2cc(Br)ccc2O)c(=O)n(C)c(=O)n1C	Efflux pump mplx 0.5 (no result: HSV replic up, TAG inh) | Cmpd fluor yeast inactive | CaMdr1 efflux inh inactive | Cdr2 pump inh inactive | CaCdr1 efflux inh inactive
CCN(CC)CCNc1ccc(CO)c2oc3cc(Cl)ccc3c(=O)c12	none (no result: HSV replic up, A1 inh, Efflux pump mplx)
CCC[C@H]1[C@@H](NC(=S)Nc2ccccc2Cl)CC[C@@]23CCCN2C(=O)CCC[C@@H]13	none (no result: HSV replic up, TAG inh, A1 inh, Efflux pump mplx)
Cc1ccc2c(c1)Oc1ccc([N+](=O)[O-])cc1C(=O)N2	none
COc1cccc(-c2c(-c3cc(OC)cc(OC)c3)n(C)c3ccc(-c4ccc5cc[nH]c5c4)cc23)c1	none (no result: HSV replic up)
COCCCn1c(=S)[nH]c2ccc(N3CCOCC3)cc2c1=O	Efflux pump mplx 1.4 (no result: TAG inh) | Cmpd fluor yeast inactive | CaMdr1 efflux inh inactive | Cdr2 pump inh inactive | CaCdr1 efflux inh inactive
COc1ccc(CCn2c(=S)[nH]c3ccc(N4CCOCC4)cc3c2=O)cc1OC	none
C=CCN1[C@@H](CC(C)C)COc2cccc(N3CCSCC3)c2S1(=O)=O	none (no result: HSV replic up, TAG inh, A1 inh, Efflux pump mplx)
COc1cc(OC)c2c(-c3ccccc3)cc(=O)oc2c1C(CCN1CCCC1)c1ccc2c(c1)OCO2 (centres undefined)	none
O=[N+]([O-])c1ccc(Oc2cccc3cccnc23)c([N+](=O)[O-])c1	Efflux pump mplx 0.9 | Cmpd fluor yeast inactive | CaMdr1 efflux inh inactive | Cdr2 pump inh inactive | CaCdr1 efflux inh inactive
CCOC(=O)c1csc(NC(=O)C2CCCN(S(=O)(=O)c3ccc(Br)s3)C2)n1 (centres undefined)	none (no result: HSV replic up, TAG inh, A1 inh, Efflux pump mplx)
O=S1(=O)c2c(cccc2N2CCC[C@@H]2CO)O[C@@H]2CCN1C2	none (no result: HSV replic up, TAG inh, A1 inh, Efflux pump mplx)
O=C1c2cc(Cl)ccc2OC2(CCNCC2)C12CC(c1ccc(Cl)cc1)=NO2 (centres undefined)	none (no result: GC-A act, GC-B act, Efflux pump mplx) | Cmpd fluor yeast inactive | CaMdr1 efflux inh inactive | Cdr2 pump inh inactive | CaCdr1 efflux inh inactive
CC1CCCN(c2nc3ccccc3nc2C(C#N)S(=O)(=O)c2cccs2)C1 (centres undefined)	none (no result: TAG inh)
Cc1ccc(C(=O)CSc2nnc(CNc3ccc(C)cc3C)n2Cc2ccco2)cc1	none
CCOc1ccc(OCC)c(NS(=O)(=O)c2ccc3c(c2)CCN3C(=O)C2CCC2)c1	none (no result: TAG inh) | Cmpd fluor yeast inactive | CaMdr1 efflux inh inactive | Cdr2 pump inh inactive | CaCdr1 efflux inh inactive
COc1cccc2c1[C@H](/C=C/c1ccccc1)[C@@H]([C@H](O)CO)OC2	none (no result: HSV replic up, TAG inh, A1 inh, Efflux pump mplx)
C[C@H](CO)N1C[C@H](C)[C@@H](CN(C)S(=O)(=O)c2ccccc2)Oc2c(NC(=O)Nc3ccccc3)cccc2C1=O	none (no result: HSV replic up, A1 inh) | Cmpd fluor yeast inactive | CaMdr1 efflux inh inactive | Cdr2 pump inh inactive | CaCdr1 efflux inh inactive
CCSc1cnc(-c2ccccc2)n1CC	Efflux pump mplx 0.5 (no result: TAG inh) | Cmpd fluor yeast inactive | CaMdr1 efflux inh inactive | Cdr2 pump inh inactive | CaCdr1 efflux inh inactive
